# Laboratory results: PubChem BioAssay AID493170 (National Center for Advancing Translational Sciences (NCATS), 2011)
# Results filed as inconclusive are left out. Entries that show only a call come without a potency. Activity calls are given as the source filed them. Calls follow the shape of the dose curve; as a rule, active = well fitted inhibition curve with a large enough effect; inconclusive = small, poorly fitted or top-dose-only effect, or effect the other way; inactive = flat fitted curve, though single readings scatter.
# Biological target: Ubiquitin carboxyl-terminal hydrolase 2 (Homo sapiens) (UniProt O75604)
# Experiment: Ub-rhodamine 110 based assay for inhibitors Ubiquitin-specific Protease USP2a; also: nearly all actives have a fitted effect of over 50% in size
# Settings: USP2a Ub-rhodamine110 cleavage, fluorescence; series mostly up to 38.3 µM
# Procedure, shortened: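 Kinetic fluorescence (485/531 nm) read each minute over 7 min after adding Ub-Rhod110 (150 nM final) to USP2a (5 nM final). The enzyme had 30 min RT exposure to compounds beforehand in Tris pH 8.0 buffer with CaCl2, CHAPS and beta-ME.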
# Potency is read from the fitted curve at half-maximal effect.
# Ubiquitin carboxyl-terminal hydrolase 2 (Homo sapiens), sequence (O75604 whole entry, looked up): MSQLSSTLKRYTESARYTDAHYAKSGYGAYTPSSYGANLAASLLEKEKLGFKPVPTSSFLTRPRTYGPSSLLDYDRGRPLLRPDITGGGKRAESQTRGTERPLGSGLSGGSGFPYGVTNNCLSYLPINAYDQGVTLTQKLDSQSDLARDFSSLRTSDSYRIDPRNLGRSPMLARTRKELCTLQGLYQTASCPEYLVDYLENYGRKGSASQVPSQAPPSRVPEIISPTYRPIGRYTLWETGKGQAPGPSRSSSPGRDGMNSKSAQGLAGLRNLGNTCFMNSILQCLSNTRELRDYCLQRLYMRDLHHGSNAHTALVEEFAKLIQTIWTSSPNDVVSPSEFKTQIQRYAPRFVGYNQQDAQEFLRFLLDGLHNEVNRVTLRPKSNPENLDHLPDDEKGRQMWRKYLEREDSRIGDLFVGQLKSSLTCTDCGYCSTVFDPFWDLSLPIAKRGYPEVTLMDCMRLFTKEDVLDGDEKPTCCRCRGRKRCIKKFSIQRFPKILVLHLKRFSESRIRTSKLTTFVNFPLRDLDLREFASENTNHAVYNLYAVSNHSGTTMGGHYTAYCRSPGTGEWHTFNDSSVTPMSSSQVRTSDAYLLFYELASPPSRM
row,Compound,Potency
1,Cc1ccc(C(=O)N/C(=C/c2ccco2)C(=O)Nc2cccc(C(=O)O)c2)cc1,inactive
2,COc1ccc(-c2csc(N3CCN(C(=O)c4ccco4)CC3)n2)cc1,inactive
3,CCCOC(=O)CCCCC1SCC(NC(=O)OC)C1NC(=O)OC (centres undefined),inactive
4,Cc1cc(C)n2nc(S(=O)(=O)NCCc3ccccc3)nc2n1,inactive
5,O=C(OCc1ccccc1)C1CCCN1C(=O)c1cccs1 (centres undefined),inactive
6,CC(C)n1nc(C(=O)Nc2ccccc2N2CCOCC2)c2ccccc2c1=O,inactive
7,CC(OC(=O)c1nsc(Cl)c1Cl)C(=O)NCc1ccco1 (centres undefined),inactive
8,NS(=O)(=O)c1ccc(NC(=O)/C=C/c2cn(-c3ccccc3)nc2-c2cccc(Cl)c2)cc1,8.91 µM (active)
9,Cc1noc(NS(=O)(=O)c2ccc(N3CC(O)=C(c4ccccc4)C3=N)cc2)c1C,inactive
10,COc1ccc(OC)c(Nc2ccc(Nc3cc(OC)ccc3OC)nn2)c1,inactive
11,CC[n+]1c(/C=C/N(C)c2ccccc2)n(-c2ccccc2)c2ccc(-c3nc4ccccc4s3)cc21,inactive
12,CN=c1scc(-c2ccccc2F)n1/N=C/c1ccc(O)c(O)c1O,7.08 µM (active)
13,N#C/C(=C\c1ccc(O)c(O)c1)C(=O)Nc1cccc2ncccc12,2.24 µM (active)
14,O=C(CSc1nc2ccccc2c(=O)n1CC1CCCO1)NCc1ccccc1 (centres undefined),inactive
15,Nc1ccc(C2=Nc3cccc4cccc(c34)N2)cc1,12.6 µM (active)
16,Nc1cc(N)nc(SCC(=O)N2CCCCC2)n1,inactive
17,COc1ccc2[nH]c(=O)c(CN(C)C(=O)C3CCCCC3)cc2c1,inactive
18,Cc1cccc(C)c1-n1cccc1/C=C1\SC(=S)N(c2cccc(C(=O)O)c2)C1=O,7.94 µM (active)
19,CC(=O)Nc1cc[n+](CC(=O)c2ccc(Cl)cc2)cc1,inactive
20,CCOC(=O)C(C)Sc1nnc(Cn2c(=O)sc3ccccc32)n1-c1ccccc1 (centres undefined),inactive

row,Compound,Potency
1,Cc1nc(N(C)C)c2sc(=S)n(C)c2n1,inactive
2,O=C(CNC(=O)c1ccco1)Nc1ccc(S(=O)(=O)N2CCCC2)cc1,inactive
3,CC(=O)N1CCCc2cc(S(=O)(=O)CCC(=O)N3CCN(c4cccc(C)c4)C(C)C3)ccc21 (centres undefined),inactive
4,O=C(CSc1nc2ccccc2[nH]1)Nc1ccc2c(c1)OCCO2,inactive
5,Cc1ccc(C(=O)NCCCc2ccccc2)s1,inactive
6,CC(C)c1ccc(Nc2nnc(SCC(=O)c3nnc(-c4ccccc4)o3)s2)cc1,2.82 µM (active)
7,COc1ccccc1-n1c(SCC(=O)Nc2ccc(C)cc2)nc(O)cc1=O,inactive
8,C=C1c2c(Cl)ccc(O)c2C(O)=C2C(=O)[C@]3(O)C(O)=C(C(N)=O)C(=O)[C@@H](N(C)C)[C@@H]3[C@@H](O)C12 (some centres undefined),6.31 µM (active)
9,CC(C)C(=O)N=c1sc2cc(F)cc(F)c2n1C,inactive
10,CN(C)CCOCCP(=O)(c1ccccc1)c1ccccc1,inactive
11,Cn1c(=O)[nH]c(=O)c2c1nc(NCc1ccccc1)n2CCCc1ccccc1,inactive
12,O=C(O[C@@H]1OC2COC(=O)c3cc(O)c(O)c(O)c3-c3c(cc(O)c(O)c3O)C(=O)O[C@@H]([C@H]1O)[C@@H]2O)c1cc(O)c(O)c(O)c1,3.16 µM (active)
13,C/C(Cn1nnc2ccccc21)=N\OC(=O)c1ccccc1C,inactive
14,O=C(c1cc(-c2ccco2)on1)N1CCc2ccccc2C1,10 µM (active)
15,Cc1ccc(S(=O)(=O)N2[C@@H](c3ccccc3F)C(C(=O)O)=CC[C@H]2c2ccc(Cl)c(Cl)c2)cc1,11.2 µM (active)
16,COC(=O)c1ccc(CSc2ncnc3ccccc23)o1,inactive
17,CCC(C)NC(=O)CSC1=Nc2ccccc2C2=NC(c3ccccc3)C(=O)N12 (centres undefined),inactive
18,CCCCOC1(c2ccccc2)NC(=S)NN=C1c1ccccc1 (centres undefined),inactive
19,COc1ccc(NC(=S)NC(=O)/C=C/c2ccco2)cc1,inactive
